Laboratory results as given in PubChem BioAssay (NCI).
Several values for one entry are separate records, joined by “and”; a condition that tells them apart may be missing. Equal entries are not always repeated. This is part of a sample that, as a whole, favours compounds with a hit. Of some 79,000 tested, about 15% had one in any assay. Some compounds were tested as several samples or in several runs, with calls that do not always agree. Activity calls are given as the source filed them. No stated cut-off is given here; in the data, active means growth inhibition above about 70%; inactive means the rest.

What was measured:
[1] = NCI Yeast Anticancer Drug Screen. Data for the rad50 strain (AID 155);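 further: 0% = growth of vehicle-only cultures of the same strain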; details: S. cerevisiae rad50 strain growth inhibition, stronger effect = higher value
Procedure, shortened: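 Inhibition values express reduced yeast growth in compound-treated cultures relative to vehicle-treated controls.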

[2] = NCI Yeast Anticancer Drug Screen. Data for the mec2-1 strain (AID 157); details: S. cerevisiae mec2-1 strain, stronger effect = higher value
Procedure, shortened: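 Using mec2-1 yeast: add compound, measure growth, express inhibition versus vehicle-treated cultures.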

[3] = NCI Yeast Anticancer Drug Screen. Data for the sgs1 mgt1 strain (AID 161);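 further: 0% = growth of cultures given vehicle only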; details: S. cerevisiae sgs1 mgt1 strain, stronger effect = higher value
Procedure, shortened: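 Yeast cells carrying a defined DNA-repair defect were exposed to test compounds. Growth inhibition was measured relative to vehicle-treated controls.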

[4] = NCI Yeast Anticancer Drug Screen. Data for the cln2 rad14 strain (AID 165);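 further: 0% = growth equal to vehicle treated cultures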; details: S. cerevisiae cln2 rad14 strain, stronger effect = higher value
Procedure, shortened: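 Yeast strain cln2 rad14, bearing defects in cell cycle control and DNA repair, serves as the test system; values reflect growth inhibition compared with vehicle.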

[5] = NCI Yeast Anticancer Drug Screen. Data for the bub3 strain (AID 167); details: S. cerevisiae bub3 mutant strain, stronger effect = higher value
Procedure, shortened: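 Steps: expose the mutant yeast strain to compound; grow alongside vehicle-treated cultures; measure growth; express inhibition against the vehicle cultures.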

[6] = NCI Yeast Anticancer Drug Screen. Data for the mlh1 rad18 strain (AID 175); details: S. cerevisiae mlh1 rad18 strain growth inhibition, stronger effect = higher value
Procedure, shortened: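 Steps: expose repair-defective yeast to compound; measure growth; express inhibition against vehicle-treated controls.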

[7] = at 5.0 µM (retest, dose inferred, filed as 0.5)
[8] = at 50.0 µM (retest, dose inferred, filed as 5.0)

Row | Compound | growth inhibition [1, 7] | growth inhibition [1, 8] | growth inhibition ([1]; at 50.0 µM) | growth inhibition [2, 7] | growth inhibition [2, 8] | growth inhibition ([2]; at 50.0 µM) | growth inhibition [3, 7] | growth inhibition [3, 8] | growth inhibition ([3]; at 50.0 µM) | growth inhibition [4, 7] | growth inhibition [4, 8] | growth inhibition ([4]; at 50.0 µM) | growth inhibition [5, 7] | growth inhibition [5, 8] | growth inhibition ([5]; at 50.0 µM) | growth inhibition [6, 7] | growth inhibition [6, 8] | growth inhibition ([6]; at 50.0 µM)
1 | CC(C)(C)c1ccc(-c2c3ccccc3cc3ccccc23)cc1 | -1% (inactive) | -1% (inactive) | -2.45% (inactive) | -1% (inactive) | -1% (inactive) | -4.85% (inactive) | -5% (inactive) | -2% (inactive) | 7.55% (inactive) | 2% (inactive) | -1% (inactive) | 30.1% (inactive) | 1% (inactive) | 16% (inactive) | 0.8% (inactive) | -1% (inactive) | 2% (inactive) | -2.2% (inactive)
2 | CN(C)Cc1c(O)ccc2ccccc12 | 2% (inactive) | 89% (active) | -32.9% (inactive) and 45% (inactive) | 1% (inactive) | 98% (active) | -33% (inactive) and 90.2% (active) | 2% (inactive) | 97% (active) | -52.2% (inactive) and 43.4% (inactive) | -6% (inactive) | 96% (active) | -18.8% (inactive) and 85.1% (active) | 0% (inactive) | 97% (active) | -32.4% (inactive) and 23.8% (inactive) | 2% (inactive) | 99% (active) | -32.2% (inactive) and 39.2% (inactive)
3 | Nc1ccc2c3c(cccc13)C(=O)N(CCCBr)C2=O | 9% (inactive) | 98% (active) | 92.9% (active) | -5% (inactive) | 67% (inactive) | 0.7% (inactive) | -17% (inactive) | 80% (active) | 55.4% (inactive) | 16% (inactive) | 88% (active) | 45.1% (inactive) | 6% (inactive) | 78% (active) | 5.15% (inactive) | 32% (inactive) | 94% (active) | 82.8% (active)
4 | O=[N+]([O-])c1c(Br)cc(Br)c2c1Nc1c(ccc(Cl)c1Cl)S2 | 14% (inactive) | 94% (active) | 96.5% (active) | 26% (inactive) | 95% (active) | 96.7% (active) | 13% (inactive) | 95% (active) | 96.4% (active) | 20% (inactive) | 93% (active) | 94.2% (active) | 28% (inactive) | 95% (active) | 94.8% (active) | 39% (inactive) | 95% (active) | 95.3% (active)
5 | CCc1nc(N)nc(N)c1-c1ccc(Cl)c(N=[N+]=[N-])c1 | 41% (inactive) | 40% (inactive) | 6.65% (inactive) and 71.2% (active) | 18% (inactive) | 21% (inactive) | -15.3% (inactive) and 65.5% (inactive) | 56% (inactive) | 54% (inactive) | -0.8% (inactive) and 61.6% (inactive) | 18% (inactive) | 28% (inactive) | -6.55% (inactive) and 62.5% (inactive) | 30% (inactive) | 26% (inactive) | 6.35% (inactive) and 54.5% (inactive) | 65% (inactive) | 62% (inactive) | -1.7% (inactive) and 27.7% (inactive)
6 | CC(CCc1nc2ccccc2s1)(c1ccc(O)cc1)c1ccc(O)cc1 | 27% (inactive) | 99% (active) | 99.5% (active) | -5% (inactive) | 100% (active) | 99.7% (active) | 15% (inactive) | 100% (active) | 99.3% (active) | 6% (inactive) | 99% (active) | 98.3% (active) | -12% (inactive) | 99% (active) | 99.2% (active) | 11% (inactive) | 100% (active) | 99.2% (active)
7 | CCSSc1ccccc1C(=O)NC(CC)CO (configuration not stated) | 1% (inactive) | 59% (inactive) | 73.5% (active) | 15% (inactive) | 69% (inactive) | 20.8% (inactive) | 20% (inactive) | 71% (active) | 94.3% (active) | 0% (inactive) | 12% (inactive) | 19.4% (inactive) | -10% (inactive) | 62% (inactive) | 65.5% (inactive) | 3% (inactive) | 73% (active) | 65.5% (inactive)
8 | O=C1CSC(=S)N1c1ccc(F)c(F)c1 | 4% (inactive) | 90% (active) | 97.5% (active) | -12% (inactive) | 95% (active) | 97.2% (active) | 4% (inactive) | 94% (active) | 97% (active) | -3% (inactive) | 43% (inactive) | 86.2% (active) | 0% (inactive) | 92% (active) | 96.3% (active) | -3% (inactive) | 95% (active) | 96.4% (active)
9 | CC1(C)OC2C(O)C(O)C3OC(C)(C)OC3C2O1 (configuration not stated) | -20% (inactive) | 6% (inactive) | 6% (inactive) and 7.9% (inactive) | -13% (inactive) | 2% (inactive) | 9.35% (inactive) and -8.1% (inactive) | -6% (inactive) | 2% (inactive) | 14.4% (inactive) and 6.4% (inactive) | -1% (inactive) | 0% (inactive) | 74.1% (active) and -2.4% (inactive) | 2% (inactive) | 2% (inactive) | 61% (inactive) and 15.4% (inactive) | 25% (inactive) | 15% (inactive) | 44% (inactive) and 9.25% (inactive)
10 | CC(=O)Nc1cc(C)ccc1C | 1% (inactive) | -3% (inactive) | -36.6% (inactive) and -46.2% (inactive) | -2% (inactive) | 0% (inactive) | 15.4% (inactive) and -28.3% (inactive) | 0% (inactive) | -3% (inactive) | -1.25% (inactive) and -9.15% (inactive) | -3% (inactive) | 4% (inactive) | 51.8% (inactive) and 34.4% (inactive) | 0% (inactive) | -3% (inactive) | 42.2% (inactive) and -9.35% (inactive) | 3% (inactive) | -4% (inactive) | -36.9% (inactive) and -2% (inactive)
11 | O=C(NNC(=O)c1ccccc1O)c1ccccc1O | 4% (inactive) | 14% (inactive) | 56.1% (inactive) | 2% (inactive) | 34% (inactive) | 37.3% (inactive) | 8% (inactive) | 32% (inactive) | 61% (inactive) | -4% (inactive) | -2% (inactive) | 35.9% (inactive) | 2% (inactive) | 19% (inactive) | 74.2% (active) | 5% (inactive) | 33% (inactive) | 49.8% (inactive)
12 | COC1C(O)C(C)OC(OC2C(Oc3cccc4c(O)c5c(=O)oc6ccc(C)c7c(=O)oc(c34)c5c67)OC(C)C3O[C@H](c4ccccc4)OC32)C1O (some centres not stated) | 82% (active) | 96% (active) | 86.5% (active) | 70% (active) | 96% (active) | 88.5% (active) | 73% (active) | 96% (active) | 91% (active) | 59% (inactive) | 96% (active) | 88.3% (active) | 74% (active) | 95% (active) | 89.6% (active) | 77% (active) | 93% (active) | 77.3% (active)
13 | C[C@H](CCC(=O)O)[C@H]1CC[C@H]2[C@@H]3[C@H](O)C[C@@H]4C[C@H](O)CC[C@]4(C)[C@H]3CC[C@]12C | 24% (inactive) | 94% (active) | 90% (active) | -14% (inactive) | 96% (active) | 91.3% (active) | 9% (inactive) | 96% (active) | 92.3% (active) | 19% (inactive) | 96% (active) | 90.2% (active) | -3% (inactive) | 98% (active) | 90.5% (active) | 6% (inactive) | 97% (active) | 90.2% (active)
14 | C[C@H]1CC[C@H]([C@@H](C)[C@H]2[C@@H](O)C[C@H]3[C@@H]4CC[C@H]5C[C@@H](O)CC[C@]5(C)[C@H]4CC[C@]23C)NC1 | 32% (inactive) and 5% (inactive) | 94% (active) and 96% (active) | 91.3% (active) and 88.7% (active) | 19% (inactive) and 2% (inactive) | 98% (active) and 99% (active) | 91.8% (active) and 85.7% (active) | 23% (inactive) and 4% (inactive) | 98% (active) and 94% (active) | 92.5% (active) and 85.7% (active) | 23% (inactive) and 1% (inactive) | 97% (active) and 60% (inactive) | 91% (active) and 88.3% (active) | 24% (inactive) and 0% (inactive) | 98% (active) and 92% (active) | 92.1% (active) and 89.3% (active) | 28% (inactive) and -4% (inactive) | 97% (active) and 98% (active) | 84.5% (active) and 89.2% (active)
